Six1-Eya2 blk = Six1/Eya2 interaction inhibition | Q15475+O00167 | AlphaScreen GST-Six1/His-Eya2 binding, biochemical; active compounds read low | activity change, % (test concentration not listed) | 360,000 tested, 0.56% active
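GST-Six1 + His-Eya2 (5X stock: 250/500 nM); Tris pH 8.0, 300 mM NaCl, 0.05% BSA, 0.02% Tween 20; GSH donor/Ni acceptor beads; 1 h 37 °C dark; AlphaScreen readout.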
pAkt inh = inhibitors of Akt phosphorylation | Neuro2A IGF-stimulated pAkt S473 HTRF, 20 min; active compounds read low | activity change, % for hits at 50 µM | 360,000 tested, 0.32% active | AID 651550; in the data active = activity change below about -80%; inconclusive = mostly about -51% to -80%
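Single-point screen (50 µM final compound) in Neuro2A cells stimulated 20 min with 6 nM IGF at 37 deg C. After lysis, Ser473-phosphorylated Akt read by HTRF (ex 330 nm, em 615/665 nm) as the 665/615 ratio.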
PI5P4Ka inh = PI5P4K alpha (human) kinase inhibition | AID 652105 | 330,000 tested, 1.2% active | max response, % | PI5P4Kalpha enzyme, ADP-Glo luminescence, 60 min; active compounds read low | P48426; active = max response of -50% or lower; inconclusive = between -30% and -50%; inactive = -30% or higher; also: value at the top dose of about 77 µM
Target sequence (P48426 whole entry, looked up): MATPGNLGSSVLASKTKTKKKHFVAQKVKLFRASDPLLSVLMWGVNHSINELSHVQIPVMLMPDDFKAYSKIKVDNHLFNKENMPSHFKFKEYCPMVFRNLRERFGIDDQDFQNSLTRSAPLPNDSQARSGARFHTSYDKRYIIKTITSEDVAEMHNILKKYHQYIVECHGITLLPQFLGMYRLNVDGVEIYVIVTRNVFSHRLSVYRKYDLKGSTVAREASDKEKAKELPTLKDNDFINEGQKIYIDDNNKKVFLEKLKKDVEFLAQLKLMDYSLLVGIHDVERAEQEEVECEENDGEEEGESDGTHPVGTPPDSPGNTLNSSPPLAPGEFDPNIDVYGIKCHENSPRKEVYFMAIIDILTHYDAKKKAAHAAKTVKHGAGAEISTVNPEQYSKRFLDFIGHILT
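Single end-point luminescence (ADP-Glo) quantified ADP from PI5P4Kalpha turnover; ATP 5 microM final, 1 h at RT, 0.1% CHAPS and 0.28 mM EGTA in HEPES pH 7.4.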
PI4K2A block = PI4K2A (human) kinase inhibition; Q9BTU6; purified PI4K2A, ADP-Glo luminescence, 1 h; active compounds read low; activity change, negative = inhibition, % at 76.9 µM; 420,000 tested, 0.13% active; AID 1346378; in the data active = activity change below about -50%; inconclusive = mostly about -30% to -49%;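 also: -100% = wells without enzyme as full effect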
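In this quantitative HTS, ADP production by PI4K2A was quantified luminescently after 1 h at ambient temperature; 100 microM adenosine served as plate-quality control.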
CtBP-E1A blk = inhibitors of CtBP/E1A interaction. AlphaScreen GST-E1A/His-CtBP binding, 1536-well; active compounds read low. activity change, % (concentration not given with the values). 340,000 tested, 0.49% active. AID 651724
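Protein mix (5X: 125 nM each GST-E1A, His-CtBP) was incubated with pinned compound 2 h at 37 deg C in dark, in 50 mM Tris pH 8.0 buffer with 300 mM NaCl. Glutathione donor and nickel acceptor beads followed; AlphaScreen signal read after 1 h.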
Active calls of the source: *; i = inactive; ? = inconclusive; . = no result shown. Shown are actives, neighbours in structure and some others; about 1.8% of the full set was active somewhere. Rule as the data show it, unless noted: active = activity change below about -65%; inconclusive = mostly about -30% to -63%; inactive = weaker than that. Unless noted, % is scaled to controls: 0 for no effect and ±100 for the full control effect.

SMILES	Six1-Eya2 blk	pAkt inh	PI5P4Ka inh	PI4K2A block	CtBP-E1A blk
CCCCCCC(=O)N/N=C/c1c(O)n(CCCC)c(=S)[nH]c1=O	?	i	-21.5	-2.3	?
NC(=O)c1ccc(N=Cc2c(O)n(Cc3ccco3)c(=O)[nH]c2=O)cc1	?	i	-78.8*	?	-1.4
Cc1cccc(-n2c(O)c(/C=N/Nc3nc4c(c(=O)n(C)c(=O)n4C)n3C)c(=O)[nH]c2=S)c1	-89.6*	i	?	0.1	-73.1*
CCC(C)N1C(=O)/C(=C\c2ccc(N3CCCCCC3)cc2)C(=O)NC1=S (stereo unspecified)	2.0	i	-58.4*	-9.8	0.0
CN1CCC(N(C)c2ccc(C(N)=O)cc2[N+](=O)[O-])CC1	-0.7	i	0.6	7.9	-0.4
O=C(C[N+]12CCC(CC1)C(CO)C2)c1ccc(Br)cc1 (stereo unspecified)	-5.5	i	4.7	0.6	4.9
O=C(O)c1ccc(=O)[nH]c1	.	.	.	-3.8	.
O=c1[nH]c(=S)n(C2CC2)c(O)c1C=NCc1ccc(F)cc1	0.5	i	15.5	3.1	-11.9
COc1ccc2[nH]c3c(c2c1)CCN=C3C	-69.9*	i	-11.3	-1.7	?
Cc1nn(Cc2ccccc2)c(C)c1C=C1C(=O)NC(=S)NC1=O	5.6	i	-57.3*	-2.5	11.2
CCCCn1c(O)c(/C=N/N2CCCCC2c2cccnc2)c(=O)[nH]c1=S (stereo unspecified)	-2.9	i	-7.4	-6.7	0.0
c1cc2n(c1)-c1c(ccc3c1OCO3)CNC2c1ccc2c(c1)OCO2 (stereo unspecified)	?	i	1.5	11.4	-19.0
COc1cc(/C=C2\C[C@H]3[C@@H]4CC=C5C[C@@H](N6CCCC6)CC[C@]5(C)[C@H]4CC[C@]3(C)[C@H]2O)cc(OC)c1OC	-16.4	i	-4.4	-3.9	13.3
Cc1c(C=C2C(=O)NC(=O)NC2=O)c(=O)n(-c2ccccc2)n1C	0.6	i	-18.2	-4.1	-1.2
COC(=O)C(O)(c1ccc(N(C)S(=O)(=O)c2ccccc2)cc1)C(F)(F)F (stereo unspecified)	6.4	i	-2.2	-0.9	-1.3
COc1cc(/C=C2\C(=O)NC(=O)N(c3ccccc3)C2=O)c([N+](=O)[O-])cc1OC	?	i	-27.5	-9.3	12.8
COCCNC(=O)N1[C@H]2CC[C@@H]1C(C(=O)OC)=C(c1ccc(OC)c(OC)c1)C2	6.9	i	-1.4	0.8	9.9
CN=C(SCc1ccccc1)c1c(O)n(C)c(=O)n(C)c1=O	1.4	-108.1%*	-1.3	-5.1	-11.7
O=C1NC(=O)C(=Cc2ccc(-c3ccc(F)cc3O)o2)C(=O)N1	2.5	i	-87.3*	?	5.7
Cn1c(O)c(C=Nc2ccc(F)cc2)c(=O)[nH]c1=O	-1.4	i	-7.2	-4.7	.
O=c1[nH]c(=S)n(Cc2ccco2)c(O)c1C=NCc1cccs1	-3.8	i	-69.2*	-56.6*	-12.3
O=C(/C=C/c1c[nH]c2ccccc12)c1c(O)n(CCc2ccccc2)c(=O)[nH]c1=O	8.9	i	-56.1*	-1.8	1.0
COC(=O)C1=C(C(=O)OC)SC2(S1)C(C(=O)OC)=C(C(=O)OC)Sc1c2ssc1=O	-90.8*	i	?	-22.7	5.9
C=Cn1ccnc1P(=S)(c1nccn1C=C)c1nccn1C=C	?	i	-1.7	1.0	-90.9*
Cc1nc2c(=O)n(C)c(=O)nc-2n(C)n1	-19.7	i	-8.1	-55.4*	-3.3
SMILES	Six1-Eya2 blk	pAkt inh	PI5P4Ka inh	PI4K2A block	CtBP-E1A blk
Cc1nc2ccccc2c(=O)n1-c1cc(F)ccc1F	-4.4	i	-6.2	1.7	1.3
CN(C)c1ccc(/C=C2/C(=O)NC(=O)N(CCc3ccc(F)cc3)C2=O)cc1	0.8	i	?	-9.0	.
CCN(CC)c1ccc(C=C2C(=O)NC(=S)NC2=O)cc1	3.6	i	-62.5*	-18.6	.
O=P(C(Cl)Cl)(N1CCCCC1)N1CCCCC1	6.4	i	0.3	1.0	0.7
O=C1CC=C2C3CC4N(CCC45c4cc(O)c(O)cc4N1C25)CC3=CCBr (stereo unspecified)	-23.1	i	-69.6*	-15.2	3.1
COc1ccc(N/N=C/c2c(O)n(-c3cccc(C)c3)c(=O)[nH]c2=O)cc1	-12.9	i	-5.6	-3.3	-8.1
CCCCC(=O)N/N=C/c1c(O)n(CCc2ccccc2)c(=O)[nH]c1=O	?	i	-57.8*	1.8	?
COP(=S)(OC)SCn1nnc2ccccc2c1=O	-3.5	i	-12.1	-12.0	-2.2
Cn1c(O)c(/C=N/NC(=O)c2ccncc2)c(=O)[nH]c1=S	-14.3	i	?	-2.0	.
CC(=O)NS(=O)(=O)c1ccc(NC(=O)c2cccn(Cc3ccc(Cl)cc3)c2=O)cc1	.	.	.	0.5	.
CCn1c(C)cc(/C=C2\C(=O)NC(=O)N(c3ccccc3C)C2=O)c1C	0.4	i	-1.0	-4.0	9.3
CN1C(=O)/C(=C\c2ccc(N3CCCCC3)o2)C(=O)NC1=S	6.6	i	-3.0	0.8	3.9
Cc1cc(OC(C)C(=O)NCc2ccncc2)c2c3c(c(=O)oc2c1)CCC3 (stereo unspecified)	1.7	i	1.1	0.6	4.4
CN(C)c1ccc(C=C2C(=O)NC(=S)NC2=O)cc1	0.9	i	-71.7*	-5.1	0.9
COc1ccc(OC)c(N2C(=O)/C(=C/c3ccco3)C(=O)NC2=S)c1	-70.6*	i	-86.4*	?	-9.7
CN1C2CCC1C(COC(=O)c1ccccc1)C(O)C2 (stereo unspecified)	4.6	i	3.9	-1.6	-4.5
Cc1cc(N2CCCCC2)ccc1C=C1C(=O)N(C)C(=S)N(C)C1=O	-12.6	i	-60.0*	-4.3	-2.7
CCCCn1c(O)c(/C=N/N2CCOCC2)c(=O)[nH]c1=S	6.8	i	-1.3	-6.5	.
O=C1NC(=O)C(CCc2ccncc2)(c2ccccc2)C(=O)N1	7.9	i	1.2	-3.1	6.8
Nc1ncnc2c1ncn2[C@@H]1O[C@H](COP(=O)(O)CP(=O)(O)O)[C@@H](O)[C@H]1O	0.1	i	-5.6	-54.2*	9.7
Nc1ccc(CC(N)c2csc(Nc3ncccn3)n2)cc1 (stereo unspecified)	-66.6*	i	-6.9	-2.9	-75.2*
Cn1c(=O)c2c(nc(N/N=C/c3c(O)n(C4CCCCC4)c(=S)[nH]c3=O)n2C)n(C)c1=O	-81.2*	i	-25.2	-0.9	?
Cc1ccccc1-n1c(O)c(/C=N/NC(=O)c2ccccc2O)c(=O)[nH]c1=S	-91.7*	i	-68.9*	2.0	-101.3*
CCOC(=O)C1(CCc2ccccc2)CCN(Cc2csc(C(C)=O)c2)CC1	-26.3	i	0.6	2.5	.
O=c1[nH]c(=O)n(Cc2ccco2)c(O)c1C=NCc1cccs1	-3.1	-92.9%*	.	5.1	-3.1
CCn1nc(-c2ccccc2)nc2c(=O)n(C)c(=O)nc1-2	-26.6	i	-8.2	-57.4*	-25.9
CCOC(=O)C1(c2ccccc2)CCN(CCC(C#N)(c2ccccc2)c2ccccc2)CC1	-13.7	i	12.0	-1.5	-10.0

Screening data: PubChem, National Center for Advancing Translational Sciences (NCATS)
